TetR repression strength data for 107 sequences are collected here from a collection of fitness landscapes (doi:10.1038/s41467-024-54723-y).

The full ranking holds about 18,000 sequences; the median of “TetR repression strength (sort-seq, GFP reporter)” is about 0.23, and the highest 2% start at about 0.68. For the sample, the highest values were picked, then their nearest neighbours and some sequences at random.

TetR (class B, Tn10), sequence (P04483 whole entry): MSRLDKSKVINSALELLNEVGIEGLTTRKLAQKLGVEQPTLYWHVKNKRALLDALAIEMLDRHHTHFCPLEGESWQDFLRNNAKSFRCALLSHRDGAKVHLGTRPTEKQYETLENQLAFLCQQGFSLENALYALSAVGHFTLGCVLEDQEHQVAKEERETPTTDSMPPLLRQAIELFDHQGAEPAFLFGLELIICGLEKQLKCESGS

The test addresses TetR (class B, Tn10) (UniProt P04483). Put plainly: TetR repression strength (sort-seq, GFP reporter) (relative to tetO2 = 1); higher = stronger repression. The conditions noted are these: E. coli. The procedure, abridged: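 Repression strength is the top bin index plus one minus the read-weighted mean bin, relative to the unaltered operator's value. A low-copy library in E. coli SIG10-MAX randomized eight operator positions between a constitutive promoter and sfGFP, with TetR expressed constitutively; cells grew 5 h at 37 °C in LB with 50 µg/mL chloramphenicol and 10^6 were FACS-sorted into 13 bins that were each Illumina-sequenced. Three independent transformations were averaged, keeping only members with ≥30 reads in all replicates and CV ≤0.5.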
In the case of TCCCGCTCAGTGCCTGAGA, the TetR repression strength is 0.348.

Sequence TCCCTTCTAGTTAAGGAGA showed a TetR repression strength of 0.283.

In turn, TCCCTTCTAGTTTTTGAGA yielded a TetR repression strength of 0.415.

Sequence TCCCGGATAGTGATCGAGA had a TetR repression strength of 0.33.

For TCCCTTGCAGTGACCGAGA, the TetR repression strength was determined as 0.315.

TCCCATAAAGTTCAAGAGA yielded a TetR repression strength of 0.224.

Turning to TCCCCTGTAGTGATAGAGA, the TetR repression strength was found to be 0.387.

Sequence TCCCGGACAGTGTAGGAGA displayed a TetR repression strength of 0.295.

TCCCTAGTAGTACTGGAGA came in with a TetR repression strength of 0.176.

TCCCCTAGAGTCTGAGAGA showed a TetR repression strength of 0.122.

Sequence TCCCGCATAGTACGTGAGA displayed a TetR repression strength of 0.273.

As to TCCCTATCAGTCCCAGAGA, the TetR repression strength turned out to be 1.18.

Sequence TCCCGCCAAGTCCGGGAGA registered a TetR repression strength of 0.21.

Sequence TCCCGCTAAGTAAGTGAGA came in with a TetR repression strength of 0.00864.

TCCCCTTTAGTTGTAGAGA: the TetR repression strength is 0.246.

As to TCCCAAGTAGTCACGGAGA, the TetR repression strength stood at 0.295.

For TCCCCGTTAGTTTTGGAGA, the TetR repression strength worked out at 0.104.

With TCCCTCTCAGTTAGTGAGA, the TetR repression strength was determined as 0.339.

With TCCCTATTAGTTTGCGAGA, the TetR repression strength is 0.417.

TCCCGGATAGTGTCGGAGA yielded a TetR repression strength of 0.141.

As for TCCCACCAAGTGAGGGAGA, the TetR repression strength turned out to be 0.324.

Sequence TCCCTATGAGTGTCAGAGA displayed a TetR repression strength of 0.238.

As to TCCCTGGGAGTAAGGGAGA, the TetR repression strength was found to be 0.28.

In turn, TCCCCGTTAGTGTCGGAGA gave a TetR repression strength of 0.137.

Sequence TCCCGCAGAGTGTAAGAGA returned a TetR repression strength of 0.753.

Consider TCCCGGTAAGTGAAAGAGA, for which the TetR repression strength turned out to be 0.684.

In turn, TCCCGGGAAGTCCGCGAGA came in with a TetR repression strength of 0.144.

In turn, TCCCAAGGAGTGGTAGAGA showed a TetR repression strength of 1.18.

The sequence TCCCAGTTAGTGGGTGAGA came in with a TetR repression strength of 0.172.

Take TCCCAGGAAGTCGTTGAGA: the TetR repression strength amounted to 0.

On to TCCCGTTTAGTGTTTGAGA, for which the TetR repression strength was found to be 0.0592.

Sequence TCCCAAAAAGTGGTGGAGA had a TetR repression strength of 0.203.

Consider TCCCTATCAGTCATAGAGA, for which the TetR repression strength is 0.924.

With TCCCGCCGAGTCGTCGAGA, the TetR repression strength was found to be 1.24.

Take TCCCTATCAGTGACAGAGA: the TetR repression strength is 0.863.

The sequence TCCCTACGAGTCCTCGAGA showed a TetR repression strength of 1.14.

TCCCTTGCAGTACATGAGA registered a TetR repression strength of 0.298.

TCCCAACGAGTCGACGAGA came in with a TetR repression strength of 0.696.

Turning to TCCCATATAGTTTGGGAGA, the TetR repression strength amounted to 0.175.

Turning to TCCCAGACAGTGCTCGAGA, the TetR repression strength came to 0.855.

Take TCCCGAGCAGTGTGAGAGA: the TetR repression strength was determined as 0.175.

In turn, TCCCACTCAGTGAGGGAGA yielded a TetR repression strength of 0.255.

In turn, TCCCAAGAAGTTGCGGAGA registered a TetR repression strength of 0.21.

Regarding TCCCAAAGAGTGGTAGAGA, the TetR repression strength is 0.164.

Regarding TCCCGGTCAGTGACAGAGA, the TetR repression strength amounted to 0.666.

TCCCCTCTAGTAGGTGAGA gave a TetR repression strength of 0.12.

Regarding TCCCTAGTAGTGCAAGAGA, the TetR repression strength was 0.538.

The sequence TCCCAAATAGTGTGGGAGA had a TetR repression strength of 0.459.

For TCCCTATCAGTGATTGAGA, the TetR repression strength worked out at 0.939.

Sequence TCCCCCAGAGTCGACGAGA had a TetR repression strength of 0.84.

The sequence TCCCTATCAGTGCTAGAGA yielded a TetR repression strength of 0.841.

The sequence TCCCTAACAGTGAATGAGA came in with a TetR repression strength of 0.46.

TCCCCCGGAGTACGTGAGA gave a TetR repression strength of 0.187.

Regarding TCCCAATCAGTTTGAGAGA, the TetR repression strength was found to be 0.144.

The sequence TCCCGGTCAGTGACCGAGA registered a TetR repression strength of 0.715.

TCCCTCTCAGTGTGGGAGA: the TetR repression strength is 0.234.

Turning to TCCCAATAAGTGAAAGAGA, the TetR repression strength turned out to be 0.688.

TCCCGGATAGTTGATGAGA returned a TetR repression strength of 0.285.

Regarding TCCCTGTGAGTTGGTGAGA, the TetR repression strength came to 0.656.

TCCCCTAGAGTGGTAGAGA registered a TetR repression strength of 0.634.

TCCCGTCTAGTGTGTGAGA showed a TetR repression strength of 0.237.

Sequence TCCCGGGCAGTGAAGGAGA registered a TetR repression strength of 0.251.

Sequence TCCCGTCTAGTTCTGGAGA returned a TetR repression strength of 0.687.

The sequence TCCCGGAGAGTGTATGAGA had a TetR repression strength of 0.188.

In turn, TCCCCTAGAGTCCGCGAGA displayed a TetR repression strength of 0.332.

The sequence TCCCGAGCAGTGATAGAGA showed a TetR repression strength of 0.75.

TCCCGTCGAGTCGTTGAGA returned a TetR repression strength of 0.134.

In turn, TCCCACTCAGTGCCAGAGA returned a TetR repression strength of 0.287.

TCCCTATTAGTCCCAGAGA: the TetR repression strength is 0.32.

Take TCCCTATGAGTTGAAGAGA: the TetR repression strength worked out at 0.326.

With TCCCGGAGAGTAGCGGAGA, the TetR repression strength amounted to 0.287.

For TCCCGTCTAGTGTTTGAGA, the TetR repression strength amounted to 0.371.

On to TCCCCGAAAGTCGCGGAGA, for which the TetR repression strength was 0.128.

TCCCAGGCAGTAAGGGAGA: the TetR repression strength is 0.0777.

In the case of TCCCCATTAGTATTCGAGA, the TetR repression strength was determined as 0.24.

For the sequence TCCCCAGGAGTGATAGAGA, the TetR repression strength amounted to 0.339.

TCCCTTAAAGTGTTGGAGA registered a TetR repression strength of 0.334.

TCCCTGGCAGTTTGCGAGA gave a TetR repression strength of 0.65.

Consider TCCCTCGTAGTCTGCGAGA, for which the TetR repression strength was determined as 0.447.

With TCCCCGGGAGTGGGCGAGA, the TetR repression strength amounted to 0.993.

TCCCGCTAAGTAGGCGAGA registered a TetR repression strength of 0.0386.

On to TCCCGGTGAGTTGTCGAGA, for which the TetR repression strength amounted to 0.355.

TCCCGCAGAGTTGGCGAGA: the TetR repression strength was 0.186.

As to TCCCGATAAGTTGCGGAGA, the TetR repression strength is 0.185.

Turning to TCCCAACAAGTCGCAGAGA, the TetR repression strength is 0.281.

TCCCCAATAGTAGTCGAGA registered a TetR repression strength of 0.459.

Regarding TCCCGGACAGTCCGTGAGA, the TetR repression strength came to 0.196.

TCCCGAACAGTGTAGGAGA: the TetR repression strength was determined as 0.0968.

TCCCTTTCAGTTACAGAGA: the TetR repression strength came to 0.363.

The sequence TCCCTTCCAGTTCTTGAGA registered a TetR repression strength of 0.472.

The sequence TCCCTCGGAGTCTGCGAGA registered a TetR repression strength of 0.522.

TCCCCCTGAGTTTATGAGA displayed a TetR repression strength of 0.265.

In turn, TCCCTGTTAGTGTGTGAGA came in with a TetR repression strength of 0.138.

TCCCGAGCAGTGGCAGAGA gave a TetR repression strength of 0.286.

Turning to TCCCTTAGAGTGGTCGAGA, the TetR repression strength amounted to 0.215.

In turn, TCCCGTACAGTTGATGAGA came in with a TetR repression strength of 0.2.

Sequence TCCCAGGCAGTCCGTGAGA yielded a TetR repression strength of 0.2.

Turning to TCCCGGCTAGTACGGGAGA, the TetR repression strength amounted to 0.244.

Consider TCCCAGTCAGTGACAGAGA, for which the TetR repression strength was 0.416.

Consider TCCCGTTAAGTTTCTGAGA, for which the TetR repression strength came out at 0.302.

Regarding TCCCAGTAAGTAGCCGAGA, the TetR repression strength stood at 0.0168.

On to TCCCAAAGAGTGGAGGAGA, for which the TetR repression strength turned out to be 0.388.

In turn, TCCCGCTTAGTTACGGAGA gave a TetR repression strength of 1.2.

TCCCAGCGAGTTACAGAGA gave a TetR repression strength of 0.238.

TCCCTATCAGTCATTGAGA came in with a TetR repression strength of 0.708.

On to TCCCAGGGAGTAGGGGAGA, for which the TetR repression strength was found to be 0.204.

Take TCCCGGATAGTATGAGAGA: the TetR repression strength came to 0.24.
